Structures are written as SMILES. Several values for one entry are separate records, joined by “and”; a condition that tells them apart may be missing. Identical values can stand only once. Counter-ions that a name gives are not always drawn.

For the experiment, the target named is PARP1 L713F-nLuc biosensor (HCT116) (UniProt P09874). As to the kind of experiment: PARP1 L713F-nLuc/akaLuc ratio relative to DMSO control (biosensor stabilization) (fold change); higher = more PARP1 biosensor stabilization (target engagement / stabilizer), active = hit call of the paper. The conditions noted are these: stock concentration (mM; final µM = stock mM x 1): 10; 24 h.
PARP1 L713F-nLuc biosensor (HCT116), sequence (P09874 whole entry L713F, looked up): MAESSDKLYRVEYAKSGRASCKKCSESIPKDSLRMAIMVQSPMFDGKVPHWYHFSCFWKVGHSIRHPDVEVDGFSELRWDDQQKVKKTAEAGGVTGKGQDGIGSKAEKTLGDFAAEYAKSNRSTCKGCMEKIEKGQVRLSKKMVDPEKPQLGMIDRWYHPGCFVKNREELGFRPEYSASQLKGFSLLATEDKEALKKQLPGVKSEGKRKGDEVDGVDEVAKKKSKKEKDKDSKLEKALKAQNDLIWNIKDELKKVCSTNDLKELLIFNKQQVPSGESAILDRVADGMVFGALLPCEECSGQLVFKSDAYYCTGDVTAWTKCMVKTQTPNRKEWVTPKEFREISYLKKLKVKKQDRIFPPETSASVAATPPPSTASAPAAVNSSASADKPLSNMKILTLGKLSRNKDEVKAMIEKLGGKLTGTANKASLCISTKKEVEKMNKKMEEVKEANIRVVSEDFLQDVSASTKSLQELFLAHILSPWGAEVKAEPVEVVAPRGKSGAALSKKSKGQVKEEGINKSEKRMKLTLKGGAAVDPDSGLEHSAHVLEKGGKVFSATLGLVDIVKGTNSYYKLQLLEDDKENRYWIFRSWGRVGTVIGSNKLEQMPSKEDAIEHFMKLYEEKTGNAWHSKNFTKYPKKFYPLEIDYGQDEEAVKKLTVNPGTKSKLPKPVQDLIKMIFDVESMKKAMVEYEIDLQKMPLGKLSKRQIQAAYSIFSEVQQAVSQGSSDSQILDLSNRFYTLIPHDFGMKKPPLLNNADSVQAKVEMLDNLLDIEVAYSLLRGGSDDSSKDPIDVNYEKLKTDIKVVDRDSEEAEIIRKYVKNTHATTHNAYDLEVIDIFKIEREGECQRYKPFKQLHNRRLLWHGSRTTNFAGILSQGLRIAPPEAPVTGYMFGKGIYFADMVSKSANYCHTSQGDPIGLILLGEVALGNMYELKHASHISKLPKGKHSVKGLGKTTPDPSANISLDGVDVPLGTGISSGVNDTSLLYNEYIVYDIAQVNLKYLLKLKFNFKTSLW
Take `COc1cc(-c2cn(C)c(=O)c3cnccc23)cc(OC)c1CN1CCN(CCCCCOc2cc(-c3scnc3C)ccc2CNC(=O)[C@@H]2C[C@@H](O)CN2C(=O)[C@@H](NC(=O)C2(F)CC2)C(C)(C)C)CC1`: the “PARP1 L713F-nLuc/akaLuc ratio” value is 0.634 (inactive).
With `O=C(NC[C@H](O)CN1CCc2ccccc2C1)c1cc(NC2COC2)ncn1`, the “PARP1 L713F-nLuc/akaLuc ratio” value is 0.532 (inactive) and 0.854 (inactive).
To `O=C(O)CNC(=O)c1ncc(-c2cccc(F)c2)cc1O` belongs 0.618 (inactive); to `O=C(O)CNC(=O)c1ncc(-c2cccc(Cl)c2)cc1O` [Vadadustat], 1.03 (inactive); to `COC(=O)c1cccc(NC(=O)NC2CCN(c3ccnc(Nc4ccc(F)cc4)n3)C2)c1` (stereo unspecified), 1.07 (inactive).
With `CCCCCCCCc1ccc(CCC(N)(CO)CO)cc1` [Fingolimod (FTY720) HCl], the “PARP1 L713F-nLuc/akaLuc ratio” value is 0.577 (inactive).
To `FC(F)c1nc2ccccc2n1-c1nc(N2CCOCC2)nc(N2CCOCC2)n1` belongs 0.962 (inactive); to `CC1(C)CN(C(=O)c2ccc(-c3cccc4nc(NC(=O)C5CC5)nn34)cc2)C1` [Solcitinib], 0.98 (inactive); to `Cc1cc(Nc2cc(CN3CCOCC3)c3nc(C)c(Cc4ccc(Cl)cc4F)n3n2)n[nH]1` [Gandotinib], 1.75 (inactive).
As for `CN(C)C(=N)N=C(N)N` [Metformin D6 (hydrochloride)], the figure is 1.08 (inactive).
Turning to `Cc1cc(Nc2nc(N[C@@H](C)c3ncc(F)cn3)ncc2Cl)[nH]n1`, the “PARP1 L713F-nLuc/akaLuc ratio” value was 0.882 (inactive).
With `N#Cc1ccnc(N2C(=O)CC[C@H]2C(=O)N(c2cncc(F)c2)[C@H](C(=O)NC2CC(F)(F)C2)c2ccccc2Cl)c1` [Ivosidenib (AG-120)], the “PARP1 L713F-nLuc/akaLuc ratio” value was 0.863 (inactive).
For the compound `O=C1CCC(N2C(=O)c3ccccc3C2=O)C(=O)N1` (stereo unspecified) [Thalidomide], the “PARP1 L713F-nLuc/akaLuc ratio” value is 0.757 (inactive).
Consider `Nc1cc(F)ccc1NC(=O)/C=C/c1cnn(C/C=C/c2ccccc2)c1`, for which the “PARP1 L713F-nLuc/akaLuc ratio” value was 0.76 (inactive) and 0.99 (inactive).
For `CCCCC(=O)OCC(=O)[C@]1(O)Cc2c(O)c3c(c(O)c2[C@@H](O[C@H]2C[C@H](NC(=O)C(F)(F)F)[C@H](O)[C@H](C)O2)C1)C(=O)c1c(OC)cccc1C3=O` [Valrubicin], the “PARP1 L713F-nLuc/akaLuc ratio” value was 1.13 (inactive).
Consider `CC(C)=CC(=O)O[C@H]1Cc2cc3ccc(=O)oc3cc2OC1(C)C` [Decursin], for which the “PARP1 L713F-nLuc/akaLuc ratio” value is 0.768 (inactive).
`C[C@@H]1CCN(C(=O)CC#N)C[C@@H]1N(C)c1ncnc2[nH]ccc12` [Tofacitinib (citrate)]: the “PARP1 L713F-nLuc/akaLuc ratio” value is 0.775 (inactive).
`CN1CCN(c2nc(C3=C(c4c[nH]c5ccccc45)C(=O)NC3=O)c3ccccc3n2)CC1` [Sotrastaurin]: the “PARP1 L713F-nLuc/akaLuc ratio” value was 1.31 (inactive).
On to `O=C1CCc2c(ccc3ccccc23)O1` [Splitomicin], for which the “PARP1 L713F-nLuc/akaLuc ratio” value is 0.895 (inactive).
Regarding `O=c1cc(N2CCOCC2)oc2c(-c3ccc4c(c3)OCCO4)csc12`, the “PARP1 L713F-nLuc/akaLuc ratio” value is 0.39 (inactive).
In the case of `COc1cc2ncnc(Nc3ccc(F)c(Cl)c3)c2cc1OCCCN1CCOCC1` [Gefitinib (ZD1839)], the “PARP1 L713F-nLuc/akaLuc ratio” value is 1.04 (inactive).
For the compound `COc1ccc(C(=O)C2CCN(CC(=O)N(Cc3nc4c(c(=O)[nH]3)COCC4)CC3CC3)CC2)cc1`, the “PARP1 L713F-nLuc/akaLuc ratio” value was 1.01 (inactive).
Regarding `CC(C)n1cnc2c(NCCc3ccc(O)cc3)nc(-c3csc4ccccc34)nc21` [StemRegenin 1 (SR1)], the “PARP1 L713F-nLuc/akaLuc ratio” value is 0.788 (inactive).
Regarding `C=C(C)[C@@H](CC=C(C)C)C[C@@]12C[C@@H](CC=C(C)C)C(C)(C)[C@@](CC=C(C)C)(C(=O)C(C(=O)c3ccc(O)c(O)c3)=C1O)C2=O` [Garcinol], the “PARP1 L713F-nLuc/akaLuc ratio” value is 0.631 (inactive).
As for `CC(=O)Nc1ccccc1-c1cccc2c1[nH]c1ccccc12`, the figure is 0.622 (inactive); as for `CCS(=O)(=O)N1CC(CC#N)(n2cc(-c3ncnc4[nH]ccc34)cn2)C1` [Baricitinib (phosphate)], 1.19 (inactive).

The values above are taken from the supplement of paper PMC11624193, “Coupling cellular drug-target engagement to downstream pharmacology with CeTEAM” (Nature Communications, 2024).
